From PMC5540273 (PLoS ONE, 2017)

Columns and labels:
Details in all cases: concentration: 1 μM, replicates: in singlicate; n = 1
SgK110 = system: SgK110
TAK1 = system: T1, TAK1
T1 construct: gene MAP3K7

TAOK1 = system: TAOK1
TAOK2 = system: TAOK2
TAOK3 = system: TAOK3
TBK1 = system: TBK1
TEC = system: TEC
TESK1 = system: TESK1
TGFBR1 = system: TGFBR1
TGFBR2 = system: TGFBR2
TIE1 = system: TIE1
TIE2 = system: T2, TIE2
T2 construct: gene TEK

TLK1 = system: TLK1
TLK2 = system: TLK2
TNIK = system: TNIK
TNK1 = system: TNK1
TNK2 = system: TNK2
TNNI3K = system: TNNI3K
TRKA = system: T3, TRKA
T3 construct: gene NTRK1

TRKB = system: TRKB
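Also: KINOMEscan kinase panel screen.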

## Nc1nc(-c2cccnc2)c(-c2ccnc3ccccc23)s1 [GW684083]
SgK110
  %Inh: 48%
TAK1
  %Inh: 1%
TAOK1
  %Inh: 0%
TAOK2
  %Inh: 0%
TAOK3
  %Inh: 0%
TBK1
  %Inh: 2%
TEC
  %Inh: 0%
TESK1
  %Inh: 0%
TGFBR1
  %Inh: 5%
TGFBR2
  %Inh: 14%
TIE1
  %Inh: 6%
TIE2
  %Inh: 0%
TLK1
  %Inh: 0%
TLK2
  %Inh: 0%
TNIK
  %Inh: 81%
TNK1
  %Inh: 0%
TNK2
  %Inh: 18%
TNNI3K
  %Inh: 0%
TRKA
  %Inh: 59%
TRKB
  %Inh: 39%

## COc1cc2c(Nc3cccc(NC(=O)c4ccccc4)c3)ncnc2cc1OCCCN1CCOCC1 [GSK223810]
SgK110
  %Inh: 0%
TAK1
  %Inh: 0%
TAOK1
  %Inh: 0%
TAOK2
  %Inh: 0%
TAOK3
  %Inh: 0%
TBK1
  %Inh: 1%
TEC
  %Inh: 0%
TESK1
  %Inh: 0%
TGFBR1
  %Inh: 0%
TGFBR2
  %Inh: 0%
TIE1
  %Inh: 24%
TIE2
  %Inh: 0%
TLK1
  %Inh: 0%
TLK2
  %Inh: 0%
TNIK
  %Inh: 0%
TNK1
  %Inh: 22%
TNK2
  %Inh: 13%
TNNI3K
  %Inh: 25%
TRKA
  %Inh: 45%
TRKB
  %Inh: 0%

## Cl.c1ccc(Cn2ncc3cc(Nc4ncnc5ccccc45)ccc32)cc1 [GW273749]
SgK110
  %Inh: 0%
TAK1
  %Inh: 0%
TAOK1
  %Inh: 0%
TAOK2
  %Inh: 0%
TAOK3
  %Inh: 0%
TBK1
  %Inh: 23%
TEC
  %Inh: 0%
TESK1
  %Inh: 0%
TGFBR1
  %Inh: 6%
TGFBR2
  %Inh: 0%
TIE1
  %Inh: 0%
TIE2
  %Inh: 0%
TLK1
  %Inh: 15%
TLK2
  %Inh: 0%
TNIK
  %Inh: 0%
TNK1
  %Inh: 0%
TNK2
  %Inh: 12%
TNNI3K
  %Inh: 0%
TRKA
  %Inh: 0%
TRKB
  %Inh: 0%

## CCc1nc(-c2cccc(N(C)S(=O)(=O)c3ccccc3)c2)c(-c2ccnc(Nc3ccc(N4CCN(C(C)=O)CC4)nc3)n2)s1 [GSK1645895]
SgK110
  %Inh: 0%
TAK1
  %Inh: 0%
TAOK1
  %Inh: 0%
TAOK2
  %Inh: 0%
TAOK3
  %Inh: 2%
TBK1
  %Inh: 27%
TEC
  %Inh: 7%
TESK1
  %Inh: 0%
TGFBR1
  %Inh: 17%
TGFBR2
  %Inh: 0%
TIE1
  %Inh: 5%
TIE2
  %Inh: 18%
TLK1
  %Inh: 26%
TLK2
  %Inh: 20%
TNIK
  %Inh: 4%
TNK1
  %Inh: 29%
TNK2
  %Inh: 3%
TNNI3K
  %Inh: 0%
TRKA
  %Inh: 0%
TRKB
  %Inh: 0%

## CNc1nccc(-c2c(-c3ccc(F)cc3)ncn2C2CCN(C)CC2)n1 [SB-222903]
SgK110
  %Inh: 36%
TAK1
  %Inh: 0%
TAOK1
  %Inh: 0%
TAOK2
  %Inh: 7%
TAOK3
  %Inh: 0%
TBK1
  %Inh: 1%
TEC
  %Inh: 10%
TESK1
  %Inh: 3%
TGFBR1
  %Inh: 24%
TGFBR2
  %Inh: 0%
TIE1
  %Inh: 0%
TIE2
  %Inh: 0%
TLK1
  %Inh: 0%
TLK2
  %Inh: 0%
TNIK
  %Inh: 21%
TNK1
  %Inh: 25%
TNK2
  %Inh: 0%
TNNI3K
  %Inh: 0%
TRKA
  %Inh: 20%
TRKB
  %Inh: 0%

## Nc1nc(-c2ccccn2)c(-c2ccnc3ccccc23)s1 [GW548057]
SgK110
  %Inh: 0%
TAK1
  %Inh: 20%
TAOK1
  %Inh: 0%
TAOK2
  %Inh: 0%
TAOK3
  %Inh: 0%
TBK1
  %Inh: 12%
TEC
  %Inh: 8%
TESK1
  %Inh: 0%
TGFBR2
  %Inh: 50%
TIE1
  %Inh: 0%
TIE2
  %Inh: 0%
TLK1
  %Inh: 12%
TLK2
  %Inh: 4%
TNIK
  %Inh: 33%
TNK1
  %Inh: 0%
TNK2
  %Inh: 5%
TNNI3K
  %Inh: 0%
TRKA
  %Inh: 49%
TRKB
  %Inh: 0%

## CS(=O)(=O)CCNCc1nc(-c2ccc3ncnc(Nc4ccc(OCc5cccc(F)c5)c(Cl)c4)c3c2)cs1.Cl [GW583340]
SgK110
  %Inh: 0%
TAK1
  %Inh: 0%
TAOK1
  %Inh: 0%
TAOK2
  %Inh: 0%
TAOK3
  %Inh: 0%
TBK1
  %Inh: 14%
TEC
  %Inh: 0%
TESK1
  %Inh: 80%
TGFBR1
  %Inh: 0%
TGFBR2
  %Inh: 0%
TIE1
  %Inh: 0%
TIE2
  %Inh: 0%
TLK1
  %Inh: 22%
TLK2
  %Inh: 0%
TNIK
  %Inh: 0%
TNK1
  %Inh: 0%
TNK2
  %Inh: 6%
TNNI3K
  %Inh: 0%
TRKA
  %Inh: 0%
TRKB
  %Inh: 0%

## C[C@@H]1CCN(C(=O)CO)C[C@@H]1N(C)c1ncnc2[nH]ccc12
SgK110
  %Inh: 0%
TAK1
  %Inh: 27%
TAOK1
  %Inh: 0%
TAOK2
  %Inh: 0%
TAOK3
  %Inh: 0%
TBK1
  %Inh: 1%
TEC
  %Inh: 3%
TESK1
  %Inh: 12%
TGFBR1
  %Inh: 7%
TGFBR2
  %Inh: 4%
TIE1
  %Inh: 3%
TIE2
  %Inh: 2%
TLK1
  %Inh: 0%
TLK2
  %Inh: 0%
TNIK
  %Inh: 6%
TNK1
  %Inh: 62%
TNK2
  %Inh: 0%
TNNI3K
  %Inh: 0%
TRKA
  %Inh: 15%
TRKB
  %Inh: 10%

## CC(C)(C)OC(=O)NC1CCCN(c2cc(-c3ccc4c(N)n[nH]c4c3)nc(N)n2)C1 (stereo not drawn) [GSK2286096]
SgK110
  %Inh: 0%
TAK1
  %Inh: 0%
TAOK1
  %Inh: 0%
TAOK2
  %Inh: 0%
TAOK3
  %Inh: 0%
TBK1
  %Inh: 74%
TEC
  %Inh: 5%
TESK1
  %Inh: 0%
TGFBR1
  %Inh: 0%
TGFBR2
  %Inh: 0%
TIE1
  %Inh: 0%
TIE2
  %Inh: 0%
TLK1
  %Inh: 0%
TLK2
  %Inh: 0%
TNIK
  %Inh: 0%
TNK1
  %Inh: 10%
TNK2
  %Inh: 13%
TNNI3K
  %Inh: 6%
TRKA
  %Inh: 0%
TRKB
  %Inh: 0%

## O=c1cc(N2CCOCC2)nc2n(Cc3cccc(Cl)c3)ccn12 [GSK2296823]
SgK110
  %Inh: 0%
TAK1
  %Inh: 0%
TAOK1
  %Inh: 0%
TAOK2
  %Inh: 0%
TAOK3
  %Inh: 0%
TBK1
  %Inh: 38%
TEC
  %Inh: 1%
TESK1
  %Inh: 0%
TGFBR1
  %Inh: 0%
TGFBR2
  %Inh: 0%
TIE1
  %Inh: 16%
TIE2
  %Inh: 0%
TLK1
  %Inh: 0%
TLK2
  %Inh: 0%
TNIK
  %Inh: 0%
TNK1
  %Inh: 0%
TNK2
  %Inh: 28%
TNNI3K
  %Inh: 1%
TRKA
  %Inh: 0%
TRKB
  %Inh: 0%

## CSc1nn2c(=O)cc(N3CCOCC3)nc2n1Cc1cccc(Cl)c1Cl [GSK2347225]
SgK110
  %Inh: 0%
TAK1
  %Inh: 0%
TAOK1
  %Inh: 2%
TAOK2
  %Inh: 0%
TAOK3
  %Inh: 3%
TBK1
  %Inh: 10%
TEC
  %Inh: 18%
TESK1
  %Inh: 7%
TGFBR1
  %Inh: 0%
TGFBR2
  %Inh: 0%
TIE1
  %Inh: 14%
TIE2
  %Inh: 2%
TLK1
  %Inh: 4%
TLK2
  %Inh: 0%
TNIK
  %Inh: 3%
TNK1
  %Inh: 3%
TNK2
  %Inh: 24%
TNNI3K
  %Inh: 15%
TRKA
  %Inh: 1%
TRKB
  %Inh: 0%
